In the supplement of paper PMC3545927:
This is one part of the list. The hit rate among all sequences tested is not known here.

Target: furin, P09958
Assay: furin cleavage Z-score vs untreated control; higher = more cleavage, active = 3.5 or more, inactive = 1 or less, 8 variable residues between constant flanks
Procedure, shortened: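 In 50 mM HEPES pH 7.5 with CaCl2 and NaCl, purified furin was incubated with bead-anchored 8-mer peptide–cDNA fusions at 1:10 enzyme:substrate in 0.01 ml. Incubation times were 7.5, 15 and 30 min. DNA set free by cleavage was adapter-tagged by PCR and sequenced, with read counts taken as abundance. Log counts relative to furin-free reactions, after lowess adjustment and median absolute deviation scaling, form the cleavage Z-score.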

Sequence of furin, P09958 (P09958 whole entry): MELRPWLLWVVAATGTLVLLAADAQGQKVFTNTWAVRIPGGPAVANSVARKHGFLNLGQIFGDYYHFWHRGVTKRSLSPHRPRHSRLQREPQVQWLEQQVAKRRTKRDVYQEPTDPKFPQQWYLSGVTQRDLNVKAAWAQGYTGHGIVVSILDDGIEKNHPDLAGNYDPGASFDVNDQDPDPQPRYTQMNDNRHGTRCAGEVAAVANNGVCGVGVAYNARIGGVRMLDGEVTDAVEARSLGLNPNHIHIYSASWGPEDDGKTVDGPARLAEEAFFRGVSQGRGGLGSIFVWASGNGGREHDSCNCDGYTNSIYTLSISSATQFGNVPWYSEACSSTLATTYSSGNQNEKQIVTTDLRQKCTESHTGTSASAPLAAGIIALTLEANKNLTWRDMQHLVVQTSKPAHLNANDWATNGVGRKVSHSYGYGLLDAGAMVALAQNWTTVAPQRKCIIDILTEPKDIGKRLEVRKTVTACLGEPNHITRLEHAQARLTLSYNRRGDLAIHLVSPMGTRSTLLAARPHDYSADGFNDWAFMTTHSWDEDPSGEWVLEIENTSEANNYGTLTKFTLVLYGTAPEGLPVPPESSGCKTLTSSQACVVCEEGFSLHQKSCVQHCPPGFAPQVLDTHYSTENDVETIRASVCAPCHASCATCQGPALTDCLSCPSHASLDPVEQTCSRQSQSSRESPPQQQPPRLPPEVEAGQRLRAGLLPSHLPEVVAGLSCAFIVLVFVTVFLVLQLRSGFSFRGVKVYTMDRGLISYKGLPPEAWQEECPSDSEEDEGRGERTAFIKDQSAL

| Sequence | furin cleavage Z-score (7.5 min) | furin cleavage Z-score (15 min) | furin cleavage Z-score (30 min) |
| --- | --- | --- | --- |
| CARLKKSQFLAGNASASA [FS-2988] | -1.1 (inactive) | -0.681 (inactive) | -1.54 (inactive) |
| CAVDGIMHTRAGNASASA [HC1171] | 1.01 | -0.806 (inactive) | 1.2 |
| CARLHRFWEGAGNASASA [FS-1739] | 1.61 | -1.73 (inactive) | 0.551 (inactive) |
| CASTALAELAAGNASASA [HC1331] | -1.46 (inactive) | -0.668 (inactive) | 0.259 (inactive) |
| CAALSRVRRAAGNASASA [FS-973] | 8.87 (active) | 9.48 (active) | 6.93 (active) |
| CASTARLARAAGNASASA [FS-1287] | 5.91 (active) | 8.42 (active) | 8.27 (active) |
| CAALSRTARAAGNASASA [FS-1510] | 8.19 (active) | 7.7 (active) | 6.47 (active) |
| CAPLGGAARAAGNASASA [HC232] | -0.625 (inactive) | -0.427 (inactive) | -0.526 (inactive) |
| CALTQRTARAAGNASASA [FS-59] | 6.17 (active) | 5.48 (active) | 5.53 (active) |
| CASTPCSAHAAGNASASA [HC2563] | 1.54 | 0.374 (inactive) | -0.524 (inactive) |
| CAVPASAYQVAGNASASA [HC254] | 0.602 (inactive) | -1.58 (inactive) | -0.419 (inactive) |
| CAEVLTSTWVAGNASASA [HC2185] | 0.631 (inactive) | -0.524 (inactive) | 0.492 (inactive) |
| CAALGRKARAAGNASASA [FS-115] | 6.64 (active) | 6.76 (active) | 5.64 (active) |
| CASTARIRRNAGNASASA [FS-198] | 11.3 (active) | 11.2 (active) | 10.4 (active) |
| CAHIARALRNAGNASASA [FS-662] | 0.331 (inactive) | 1.47 | 0.623 (inactive) |
| CASTPCSAHNAGNASASA [HC2581] | -0.0473 (inactive) | 1.28 | -0.895 (inactive) |
| CAALGINAVAAGNASASA [HC865] | 0.253 (inactive) | 0.918 (inactive) | -1.14 (inactive) |
| CASHSRVRRAAGNASASA [FS-294] | 11.4 (active) | 9.7 (active) | 7.37 (active) |
| CAFDEMEECSAGNASASA [HC1013] | 0.602 (inactive) | 0.715 (inactive) | 0.322 (inactive) |
| CARKNRSHIPAGNASASA [FS-1730] | 0.266 (inactive) | -0.138 (inactive) | -0.417 (inactive) |
| CAREHRSGEPAGNASASA [FS-2004] | -1.1 (inactive) | -0.712 (inactive) | -1.7 (inactive) |
| CAAQAREKRFAGNASASA [FS-1511] | 6.88 (active) | 8.08 (active) | 8.04 (active) |
| CARHLRSLEPAGNASASA [FS-2420] | 5.02 (active) | 6.47 (active) | 5.66 (active) |
| CARQERNKRFAGNASASA [FS-711] | 8.02 (active) | 9.31 (active) | 10.8 (active) |
| CARHLRSKVTAGNASASA [FS-1955] | -0.109 (inactive) | -0.365 (inactive) | 0.464 (inactive) |
| CARIVRSLMPAGNASASA [FS-2956] | 6.15 (active) | 8.67 (active) | 10.9 (active) |
| CAHIFRKRRPAGNASASA [FS-439] | -0.371 (inactive) | -0.427 (inactive) | -0.596 (inactive) |
| CAEVPCHRPEAGNASASA [HC2412] | 1.1 | 0.551 (inactive) | -0.217 (inactive) |
